According to PubChem BioAssay (NCI):
This is part of a sample that, as a whole, favours compounds with a hit. Of some 83,000 tested, about 20% had one in any assay.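 Single-concentration screen, 48 h exposure, 96-well plates. Endpoint: percent growth. Below 10 = active.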 Activity calls are given as the source filed them.

The compounds below were run on HL-60(TB) leukemia (assay: NCI-60 one-dose screen, 48 h (100 = growth as untreated, 0 = no growth, -100 = all killed)). Details: 10 µM unless noted.
With `COC1=C(C)C(=O)N2[C@@H]1[C@H](c1ccccc1)OC21C=CC(=O)C=C1` the growth was -11.2% (active).
In the case of `C=CCC(OC(C)=O)c1ccc(OC)c(OC)c1` (stereo not given), the growth is reported as 116% (inactive).
In the case of `COc1cc(/C=N/NC(=O)c2ccccc2Nc2ccnc(C(F)(F)F)c2)ccc1O`, the growth is reported as 14% (inactive).
For `Cc1cc(-c2cc(OC(=O)c3ccccc3)ccc2Cl)cc2nnc(Nc3ccc(OCCN4CCCC4)cc3)nc12`, the growth was 116% (inactive).
`CCOc1ccc(S(=O)(=O)Nc2ccc3c(c2)N(S(=O)(=O)CC)CCC3)cc1` was tested, and the growth was 77.1% (inactive).
`CC1=C(NCCN2CCCC2)C(=O)c2c(OCc3ccc(F)c(Cl)c3)cccc2C1=O` was tested, and the growth was 98.1% (inactive).
`CCc1c(C)c2ccc(O)c(-c3cc(-c4ccccc4)c(C#N)c(=O)[nH]3)c2oc1=O` was tested, and the growth was 109% (inactive).
In the case of `COc1cccc(C2C(C#N)=C(N)Oc3cc(OCCCCCC[P+](c4ccccc4)(c4ccccc4)c4ccccc4)ccc32)c1` (stereo not given), the growth is reported as -39.6% (active).
In the case of `COC(=O)c1cccc([N+](=O)[O-])c1`, the growth is reported as 121% (inactive).
With `Oc1[nH]c2ccc(Cl)cc2c1/C=c1/ccc2c(c1)N=C(c1cc(F)cc(F)c1)N=2` the growth was 70.1% (inactive).
For `COc1ccc(C)c2sc(N(Cc3cccnc3)C(=O)c3ccc(C#N)cc3)nc12`, the growth was -6.46% (active).
In the case of `COc1cc(C(=O)n2nc(N)c3c(C)cc(C)nc32)cc(OC)c1OC`, the growth is reported as 21.6% (inactive).
In the case of `CC1NC(=O)NC1CCCCCC(=O)O` (stereo not given), the growth is reported as 107% (inactive).
`COc1cc2nc(-c3ccc(Cl)cc3)cc(OCCCN3CCCCC3)c2cc1OC` was tested, and the growth was 29.6% (inactive).
For `COc1cc(NCCCCN=C(N)NC(N)=NC(C)C)c2ncccc2c1`, the growth was 55.9% (inactive).
`COc1ccc(/C=C/c2nc(NCCCN(C)C)c3ccccc3n2)cc1` was tested, and the growth was 88.3% (inactive).
In the case of `CCC(C)CC(CC)NCCN1CCN(C(CC)CC(C)CC)C1=S` (stereo not given), the growth is reported as 39.8% (inactive).
For `COc1cc2c3c(c(=O)oc2cc1OS(=O)(=O)c1ccc(C(F)(F)F)cc1)CCCCC3`, the growth was 107% (inactive).
`Nc1cc(O)cc(O)c1` was tested, and the growth was 98.6% (inactive).
`N=c1c2c(=N)n3c(nc2nc2n1-c1ccccc1Sc1ccccc1-2)sc1cc(Cl)ccc13` was tested, and the growth was 50.3% (inactive).
In the case of `C/C(=C(/c1ccc(O)cc1)c1ccc(Cl)cc1)c1ccccc1`, the growth is reported as -20.7% (active).
`CC1(C)N=C(N)N=C(N)N1c1cccc(/C=C/C=C/c2cccc([N+](=O)[O-])c2)c1` was tested, and the growth was 12% (inactive).
`COC(=O)c1nc(-c2ccc(C)cc2)oc1N1CCOCC1` was tested, and the growth was 93.7% (inactive).
For `O=C(NCCCNc1cc(-c2cn(-c3ccccc3)nc2-c2cccc(O)c2)ccn1)c1cccc(O)c1`, the growth was 35.2% (inactive).
With `O=C(/C=C/c1ccc(Cl)cc1)/C=C/c1cc2ccccc2[nH]c1=O` the growth was 55.6% (inactive).
For `CC(C)(C)OC(=O)N1C/C(=C\c2ccoc2)C(=O)/C(=C/c2ccoc2)C1`, the growth was 87.6% (inactive).
With `CN(C)CC1=NC2SC=C(c3ccccc3)C2C(=O)N1CC#N` (stereo not given) the growth was 86.1% (inactive).
For `Cc1cc(Nc2nc(N3CCN(C)CC3)nc3ccccc23)n[nH]1`, the growth was 96.6% (inactive).
With `COc1ccccc1C(=O)Nc1cccc(-c2cc(=O)c3c(OC)c(OC)c(OC)cc3o2)c1` the growth was 57.7% (inactive).
`COc1cccc(-c2nn(C(C)(C)C)cc2-c2ccnc(NCCCNS(=O)(=O)c3ccc(C)cc3)c2)c1` was tested, and the growth was 105% (inactive).
With `COc1cc(/C=C2\Oc3cc(OCC(=O)c4ccccc4)ccc3C2=O)cc(OC)c1OC` the growth was 118% (inactive).
`CCOC(=O)n1cc(-c2nonc2-c2cn(C)c3ncccc23)c2ccccc21` was tested, and the growth was 84.7% (inactive).
`COc1ccc(-c2csc(C3=C(O)CN(C(C)C)C3=N)n2)cc1OC` was tested, and the growth was 76.4% (inactive).
`CC(=O)O[C@H]1C(=O)[C@@]2(C)[C@H]([C@H](OC(=O)c3ccccc3)[C@]3(O)C[C@H](OC(=O)[C@H](OC(=O)CCC(=O)OC4CCC(S/N=C(N)/N=C(\N)N(C)C)CC4)[C@@H](NC(=O)c4ccccc4)c4ccccc4)C(C)=C1C3(C)C)[C@]1(OC(C)=O)CO[C@@H]1C[C@@H]2O` (stereo not given in full) was tested, and the growth was 7.49% (active).
For `Cc1ccc(-n2nc3c(c(C#N)c2=O)CC(c2ccccc2[N+](=O)[O-])C([N+](=O)[O-])=C3O)cc1` (stereo not given), the growth was 91.6% (inactive).
With `COC(=O)CNC(=O)c1ccc(NC(=O)c2[nH]c(C)c(Cl)c2Cl)c(O[C@H]2CCNC2)c1` the growth was 95.7% (inactive).
With `C[C@H](NC(=O)[C@@H]1CSSC[C@@H](NC(=O)Cc2nc3ccccc3cc2O)C(=O)NCC(=O)N1C)c1ccccc1` the growth was 32.1% (inactive).
For `COc1cc2c3c(c4c5ccccc5[nH]c4c2c(OC)c1OC)C(=O)N(O)C3=O`, the growth was 51.7% (inactive).
With `CC1(C)OC2COC3(C(=O)O)OC(C)(C)OC3C2O1` (stereo not given) the growth was 106% (inactive).
In the case of `C=C1/C(=C\C=C2/CCC[C@]3(C)[C@@H]([C@H](C)CCCC(C)(C)O)CC[C@@H]23)C[C@@H](OC(=O)CBr)C[C@@H]1O`, the growth is reported as -59.4% (active).
